Bioassay records deposited in PubChem by National Center for Advancing Translational Sciences (NCATS).
PI4K2A block: blocks human PI4K2A kinase activity; Q9BTU6; purified PI4K2A, ADP-Glo luminescence, 1 h; hits give low values; activity change, negative = inhibition, % at 76.9 µM; 420,000 compounds, 0.13% hits; in the data active means activity change below about -50%; inconclusive means mostly about -30% to -49%;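 further: -100% = wells without enzyme as full effect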
Target sequence (Q9BTU6 whole entry, looked up): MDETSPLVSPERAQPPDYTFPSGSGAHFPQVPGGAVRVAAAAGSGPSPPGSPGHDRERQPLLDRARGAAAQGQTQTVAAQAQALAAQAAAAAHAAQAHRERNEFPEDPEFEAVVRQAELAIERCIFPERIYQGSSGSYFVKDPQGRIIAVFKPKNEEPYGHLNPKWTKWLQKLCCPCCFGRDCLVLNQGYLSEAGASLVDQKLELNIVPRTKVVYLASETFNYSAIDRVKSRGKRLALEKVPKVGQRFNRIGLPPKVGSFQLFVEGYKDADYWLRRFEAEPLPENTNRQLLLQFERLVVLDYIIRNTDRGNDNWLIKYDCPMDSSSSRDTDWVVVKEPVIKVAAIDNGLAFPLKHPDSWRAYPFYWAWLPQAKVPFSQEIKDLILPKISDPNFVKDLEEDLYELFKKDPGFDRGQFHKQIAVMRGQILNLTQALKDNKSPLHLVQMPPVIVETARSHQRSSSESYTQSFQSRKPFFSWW
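In this quantitative HTS, ADP production by PI4K2A was quantified luminescently after 1 h at ambient temperature; 100 microM adenosine served as plate-quality control.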
KB-3-1 cytotox: kills parental KB-3-1 adenocarcinoma cells; KB-3-1 viability, CellTiter-Glo ATP luminescence, 72 h; Potency, µM (top dose mostly 46.1 µM), most hits filed as cytotoxic; 400,000 compounds, 1.4% hits; further: potency means the concentration at half of the fitted maximal effect; nearly all actives have a fitted effect of over 60% in size
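Cytotoxicity in the drug-sensitive parental line KB-3-1 was scored as loss of CellTiter-Glo luminescence following 72 h incubation with compound. Values come from curve fitting of normalized concentration-response data.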
A549 tox: kills or reduces viability of A549 cells in Nrf2 counter-screen. Potency, µM (series often up to 46 µM), inactives show at the highest dose activity change, negative = cytotoxicity, actives largely listed as inhibitors. AID 504648. 390,000 compounds, 0.16% hits. A549 ARE-Fluc cells, CellTiter-Fluor viability, 18-24 h; further: potency means the concentration at half of the fitted maximal effect
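Cytotoxicity counterscreen: CellTiter-Fluor fluorescence was measured in A549 ARE_Fluc cells after 18-24 h of compound exposure in a concentration series. The subsequent BugLite luminescent read reports ARE-luciferase activity.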
Giardia killer: kills Giardia lamblia | 340,000 compounds, 0.15% hits | activity change, % at 7.66 µM, hits read low | Giardia lamblia trophozoite viability; in the data active means activity change below about -80%; inconclusive means between about -30% and that limit;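 further: parasites exposed to compound for two days anaerobically before the ATP read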
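Viability, read as ATP luminescence: trophozoites at 100 cells/well, compound added, 48 hrs anaerobic at 37 deg C, then 15-30 min room-temperature development before reading.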
Nrf2 block: inhibitors of Nrf2 signaling | A549 ARE-Fluc reporter, luciferase luminescence, 18-24 h | Potency, µM (series often up to 46 µM), for the others: at the highest dose activity change, negative = inhibition, actives largely listed as inhibitors | 360,000 compounds, 2.1% hits | AID 504444; further: potency means the concentration at half of the fitted maximal effect; nearly all actives have a fitted effect of over 60% in size
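Reporter: ARE-Fluc in A549. Exposure: 18-24 h, 37 °C, 5% CO2, 5% FBS OPTI-MEM. Readouts: fluorescent cytotoxicity (CellTiter-Fluor), then luminescent Nrf2 signal after BugLite.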
KB-V1 cytotox: KB-V1 MDR subline cytotoxicity. KB-V1 MDR cells viability, CellTiter-Glo, 72 h. Potency, µM (highest dose often 46.1 µM), hits mostly cytotoxic. 400,000 compounds, 3.4% hits; further: potency means the concentration at half of the fitted maximal effect; nearly all actives have a fitted effect of over 60% in size
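KB-V1 MDR subline cells in DMEM (phenol-red free, 10% FBS) exposed to compounds in qHTS concentration series for 72 h at 37 degrees C. Viability read by CellTiter-Glo luminescence; concentration-effect curves fitted after normalization and correction.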
Starred values were filed as active, the others as inactive; i = inactive; ? = inconclusive; / = no result shown. An excerpt weighted towards active compounds, which were near 5.7% of everything screened. Unless noted, the call rests on the fitted dose curve; in most records, active means well fitted curve in the direction sought with a large enough effect; inconclusive means small, poorly fitted or top-dose-only effect, or another doubt; inactive means no such curve, though single readings can be large; an effect the other way counts as inactive or inconclusive. Unless noted, on the % scale 0 is the no-effect control and ±100 the full control effect.

SMILES	PI4K2A block	KB-3-1 cytotox	A549 tox	Giardia killer	Nrf2 block	KB-V1 cytotox
CC(C)NC(=O)Cn1c(SCC(=O)N2CCCCCC2)nc2ccccc21	5	i	-4%	-17	/	15µM*
C=CC[C@H]1c2ccccc2[C@H]2N3N=Cc4ccccc4[C@H]3[C@H](CCCC)C(=O)N2N1C(=O)c1ccccc1	-1	/	/	/	/	/
COC(=O)[C@]12C[C@H](CC(=O)N3CCOCC3)C(=O)N(Cc3ccc(Cl)cc3Cl)C1=C[C@H](C(C)(C)C)O[C@@H]2C	-4	/	/	/	/	/
CC(=O)c1ccc(N2CCN(c3ncnc4c3nc3n4CCCC3)CC2)cc1	-2	/	-5%	/	23µM*	/
O=C(Nc1cnn(Cc2ccc(Cl)cc2Cl)c1)c1noc2c1CCCC2	-8	i	1%	12	?	10µM*
Oc1c(C(c2ccccc2)N2CCOCC2)sc2nc(-c3ccco3)nn12 (stereo not drawn)	40	/	3%	/	/	/
O=C(Nc1ccccc1)c1ccc(F)c(S(=O)(=O)N2CCOCC2)c1	0	i	-2%	5	15%	i
N#Cc1c(NC(=O)c2ccc([N+](=O)[O-])o2)sc2c1CCC2	10	5.2µM*	?	-94*	7%	18µM*
O=C1CCCc2c1cc(C(=O)NCc1ccco1)c(=O)n2-c1ccc(Cl)cc1	2	?	23%	20	7%	16µM*
COc1ccccc1N1CCN(Cc2cc(Br)c(O)c3ncccc23)CC1	-14	?	-8%	0	18µM*	?
CCOc1ccc(C2c3c(ncn(-c4ccccc4)c3=N)Oc3ccc4ccccc4c32)cc1OCC (stereo not drawn)	/	/	21µM*	/	16µM*	/
O=S(=O)(NNc1ncc(C(F)(F)F)cc1Cl)c1ccc(F)cc1F	-1	i	-3%	13	-2%	i
CC(=O)Nc1ccc(-c2csc(NNC(=O)c3ccccc3)n2)cc1	-2	i	?	16	13µM*	i
O=C(COC(=O)C1Cc2ccccc2CN1C(=O)c1ccccc1Cl)Nc1ccc(N2CCOCC2)cc1 (stereo not drawn)	-5	i	-12%	24	4%	15µM*
NC(=O)c1ccsc1NC(=O)c1ccc([N+](=O)[O-])o1	5	?	-4%	-95*	3%	?
COc1ccc(NC(=O)C23CC4CC(C2)CC(n2cnc(Br)n2)(C4)C3)cc1Cl	-5	i	-5%	-20	-24%	9.2µM*
COc1cc(C2CC(=O)Nc3cc4c(cc32)OCCO4)cc(OC)c1O (stereo not drawn)	1	i	3%	/	16%	i
O=C(O)c1cccc(NC(=S)NC(NC(=O)c2ccccc2[N+](=O)[O-])C(Cl)(Cl)Cl)c1 (stereo not drawn)	0	i	0%	?	11%	i
N#CC1=C(N)OC2=C(CCc3ccccc32)C1c1ccccc1Cl (stereo not drawn)	-4	?	?	-13	-1%	4.6µM*
CCOC(=O)c1c(CN2CCN(C)CC2)n(C)c2cc(Br)c(OC)cc12	1	?	-28%	12	-28%	?
COCCn1c(N)c(C(=O)NCc2cccs2)c2nc3ccccc3nc21	-13	?	7%	-27	23µM*	?
O=CNc1ccc2c(c1)Cc1cccc(NC=O)c1-2	-2	?	-3%	20	13%	6.5µM*
COc1cccc(C=C2Cc3ccccc3C2=O)c1	-4	i	/	/	/	i
Cn1cnc2c(NCc3ccco3)ncnc21	0	i	-1%	-17	8%	i
CCCCC[n+]1ccn(C2=C([O-])c3ccccc3C(=O)/C2=N\S(=O)(=O)c2ccccc2)c1	-8	?	?	-3	?	i
SMILES	PI4K2A block	KB-3-1 cytotox	A549 tox	Giardia killer	Nrf2 block	KB-V1 cytotox
COc1ccc(S(=O)(=O)N2CCCCCC2)cc1N(C)S(=O)(=O)c1ccccc1	-5	i	-9%	-12	23µM*	?
Cc1ccc(CN2CCN(/N=C/c3cccn3C)CC2)c(C)c1	3	i	10%	-2	-3%	i
CCc1ccccc1N1CC(c2nc3ccccc3n2CCC2CCCCC2)CC1=O (stereo not drawn)	-5	?	?	/	?	?
Cc1ccc(-n2c(=O)c3sccc3n(CC(=O)NCc3ccco3)c2=O)cc1	4	i	-7%	-5	/	i
COC(=O)[C@]12C[C@H](CC(=O)NCCc3ccccc3OC)C(=O)N(Cc3ccc(Cl)cc3Cl)C1=C[C@H](C(C)C)O[C@@H]2C1CC1	-2	/	/	/	/	/
CCc1ccc2oc(C(=O)NCc3ccncc3)c(C)c2c1	3	?	-11%	10	?	12µM*
COc1cnc(-c2ccccn2)nc1Oc1c(C)cccc1C	-15	i	-6%	-19	9%	?
CCc1ccccc1NC(=S)N(Cc1ccco1)C(C)c1cccs1 (stereo not drawn)	-1	i	0%	-11	-3%	i
CCOc1ccc(NS(=O)(=O)c2ccc3c(c2)CCN3C(=O)C2CCC2)cc1	1	i	-8%	-2	?	?
COc1ccc(Cn2ncc3c4sc(C)cc4n(C)c3c2=O)cc1	/	/	-4%	/	2%	/
CCOc1ccccc1NC(=O)Cn1nnc(C(=O)NCc2ccc(F)cc2)c1N	-3	i	0%	/	-14%	i
CCOc1ccc(/C=C/c2ccc3ccccc3n2)cc1OCC	/	?	/	/	/	i
Cc1ccc2cc(C#N)c(NCCNC(=O)C3CC3)nc2c1C	-2	?	-19%	11	7.3µM*	3.7µM*
COc1ccccc1Nc1nc(N)nc(-c2cc3ccccc3o2)n1	0	i	2%	-7	9%	?
CCOC(=O)[C@H](CCc1ccccc1)N[C@@H](C)C(=O)N(CC(=O)O)C1Cc2ccccc2C1	-7	/	/	/	/	/
C=CCn1c(N)c(C(=O)OC(C)CC)c2nc3ccccc3nc21 (stereo not drawn)	1	i	8%	-4	?	8.2µM*
O=C(Cc1csc(Nc2nc(=S)[nH]c3ccccc23)n1)N1CCN(c2cccc(Cl)c2)CC1	4	23µM*	-4%	5	?	18µM*
CCCCCOC(=O)C1=C(C)Nc2nnnn2C1c1ccccc1Cl (stereo not drawn)	0	i	-22%	-5	?	21µM*
COc1cccc(C(=O)Nc2ccc(C(=O)c3ccccc3)cc2)c1	1	i	-7%	2	?	?
COc1ccc(C2=NOC(C(=O)NCc3ccco3)C2)cc1 (stereo not drawn)	-3	13µM*	-17%	-13	-1%	7.3µM*
CCOC(=O)N1CCN(c2nc(-c3cccc(OC)c3)cc(C(F)(F)F)n2)CC1	-5	i	-1%	3	?	i
COC(=O)c1ccccc1NC(=O)NCC1CCN(Cc2ccc(OC)cc2)CC1	2	/	/	/	/	/
